# Reference: PubChem BioAssay AID588413 (Sanford-Burnham Center for Chemical Genomics, 2011)
# About 2,500 (0.74%) of roughly 340,000 compounds were called active. Shown is part of a subset that was picked to be rich in actives. A number with no mark means an inactive call.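 How the source made its calls: active means inhibition above about 55% (limit read from the data); inactive means the rest.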
# Assay: blockers of Gli reporter signaling – luciferase luminescence, Sufu-KO-LIGHT cells, uHTS, primary screen (AID 588413);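 further: 0% = DMSO-treated cells and 100% = wells with medium but no cells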
# Conditions: Sufu-KO-LIGHT fibroblasts, at 5 µM, stronger effect = higher value
row,SMILES,inhibition
1,CCCc1cc(=O)[nH]c(SCC(=O)c2cc(C)n(CCC)c2C)n1,1.52%
2,CCOc1ccccc1NC(=S)C(=C([O-])c1ccc2c(c1)OCCO2)[n+]1ccc(CC)cc1,-43.8%
3,CN(/N=C/c1ccccc1)C(=S)c1ccccc1,2.13%
4,O=C(O)C1CC(=O)N(Cc2cccnc2)C1 (centres undefined),-11.1%
5,Cc1ccc(C(CC(=O)O)NC(=O)c2ccc(S(=O)(=O)N3CCCC3)cc2)cc1 (centres undefined),-3.63%
6,CCCOc1ccc(Cn2c(O)cc(=O)[nH]c2=O)cc1,9.29%
7,Nc1ccc(C(=O)N2CCN(S(=O)(=O)c3ccc(Cl)cc3)CC2)cc1[N+](=O)[O-],98.7% (active)
8,CC(=O)NCC(=O)N(C)C(C(=O)Nc1ccc2c(c1)OCCO2)c1ccccc1 (centres undefined),-14.5%
9,CC(=O)N1CCCc2cc(S(=O)(=O)N3CCCC(C(=O)NCc4ccc(Cl)cc4)C3)ccc21 (centres undefined),27%
10,C=CCc1c(C)nc2cc(-c3ccccc3)[nH]n2c1=O,27.4%
11,CSc1ncccc1C(=O)Nc1ccc(C)cn1,-28.8%
12,Cn1c(=O)c2c(nc(NCCc3ccccc3)n2Cc2ccccc2)n(C)c1=O,62.7% (active)
13,Cn1cc(S(=O)(=O)Nc2ccc(Cl)cc2Cl)c(=O)n(C)c1=O,1.79%
14,O=C(Nc1cc2c3c(c1)C1CCCC1CN3CC1CCCC21)c1ccc([N+](=O)[O-])cc1 (centres undefined),72.5% (active)
15,COc1ccc(C(=O)COC(=O)Cn2cnc3c2c(=O)n(C)c(=O)n3C)c(OC)c1,3.81%
16,O=C(CNS(=O)(=O)c1ccc(Br)s1)N1CCN(C(=O)c2ccco2)CC1,-4.48%
17,Cc1ccc(S(=O)(=O)N(C)C)cc1NC(=O)c1ccc(-n2cncn2)c([N+](=O)[O-])c1,5.99%
18,CC(=O)c1cccc(NC(=O)c2cc(C)nn2-c2ccccc2)c1,5.19%
19,O=C1/C(=C/c2ccc(F)cc2)SC(=S)N1NS(=O)(=O)c1ccccc1,59.1% (active)
20,COc1cccc(C(=O)Nc2c3c(nn2-c2cccc(C)c2C)CS(=O)(=O)C3)c1OC,5.94%
21,c1ccc(C(c2ccccc2)N2CCN(Cc3nnnn3C3CCCCC3)CC2)cc1,-7.75%
22,COc1ccc(C(=O)NC2CC(C)(C)Cc3c2cnn3-c2ccccc2C)o1 (centres undefined),3.2%
23,COc1cc(C)cc(CN2CCC(Cc3ccccc3)CC2)c1O,15.5%
24,Fc1ccc(CNc2nc3ccccc3n3nnnc23)cc1,-6.79%

row,SMILES,inhibition
1,C/C(=N\NC(=O)Cc1ccc(Cl)cc1)c1ccccn1,88% (active)
2,COc1cccc2cc(C(=O)N3CCN(C(=O)c4ccccc4)CC3)c(=O)oc12,0.62%
3,O=C(OC12CC3CC(CC(C3)C1)C2)c1ccc(NCc2cc(O)ccc2O)cc1,70.4% (active)
4,COc1ccc(-n2c(Cc3cccn3C)nnc2SCC(=O)Nc2cc(C)cc(C)c2)cc1,0.63%
5,CCOC(=O)c1ccc(NC(=O)Cn2cnc3cc(C)c(C)cc32)cc1,65% (active)
6,CNCC(O)c1ccc(O)c(O)c1 (centres undefined),-2.95%
7,COc1ccccc1N1CCN(C(=O)c2cc(=O)c3cc(C)cc(C)c3o2)CC1,56.9% (active)
8,O=C(CSc1cccc2cccnc12)N/N=C/c1cccnc1,71% (active)
9,N#Cc1ccc(CN2CCN(CC(=O)Nc3ccccc3C(=O)NC3CC3)CC2)cc1,-0.74%
10,COC(=O)c1cccc(NC(=O)c2cccc(N3C(=O)CCC3=O)c2)c1,8.09%
11,COCOc1cc(O)c(C(=O)/C=C/c2ccc(OCOC)c(OCOC)c2)c(OCOC)c1,3.02%
12,CC(=O)N1c2ccc(S(=O)(=O)N3CCCC(C(=O)Nc4cccc(Cl)c4)C3)cc2CC1C (centres undefined),-0.91%
13,O=C(COC(=O)c1ccc(O)cc1O)c1ccc2c(c1)OCCO2,-30.6%
14,CCN(CC(=O)Nc1ccccc1C(F)(F)F)C(=O)C1CCN(C(=O)Nc2ccccc2)CC1,7.33%
15,O=C(CC(O)(C(F)(F)F)C(F)(F)F)Nc1ccc(Cl)c(Cl)c1,78.9% (active)
16,Cc1ccc(S(=O)(=O)N2CC(C)N(S(C)(=O)=O)C2)cc1 (centres undefined),-2.13%
17,CC1=C(C(=O)NC2CC(C)(C)Cc3c2cnn3-c2ccc(C)cc2)OCCO1 (centres undefined),13.4%
18,O=C(CS(=O)(=O)c1cn(Cc2cccc(F)c2)c2ccccc12)N1CCCCC1,9.01%
19,CC(C)OCCCNc1ncnc2c1[nH]c1ccc(F)cc12,62% (active)
20,O=C(CSC(=S)N1CCCCC1)c1c(F)cccc1F,-23.9%
21,OC(c1ccc(Cl)cc1)C(CN1CCOCC1)c1ccccc1 (centres undefined),-27.6%
22,COc1cc(C(=O)N2CCN(C3CCC(C)CC3)CC2)cc(OC)c1OC (centres undefined),5.83%
23,COc1ccc(/C=N/N=C2/C(=O)Nc3ccccc32)cc1O,58.7% (active)
24,Cc1ccc(-n2ncc3c(=O)n(-c4ccc(C)c(C)c4)c(-c4ccco4)nc32)cc1,4.8%

row,SMILES,inhibition
1,CC[C@]12c3[nH]c4ccc(OC)cc4c3CCN1C(=O)C(CC(=O)NCc1ccco1)C[C@@H]2C(=O)N1CCN(C(=O)C2CC2)CC1 (some centres undefined),-2.82%
2,CN(C(=O)c1cccc([N+](=O)[O-])c1)c1ccccc1C(=O)NCc1ccccc1,0.49%
3,Cc1ccccc1N1CCN(CC(=O)NCc2ccc(Cl)cc2)CC1,6.04%
4,NC(=O)NC(CC(=O)NNC(=O)c1ccccn1)c1ccc(Cl)cc1 (centres undefined),5.55%
5,N=C1C(c2nc3ccccc3s2)=C(O)CN1NC(=O)c1ccc([N+](=O)[O-])cc1,-3.9%
6,Cc1ccc(O)c(NC(=O)COc2cc(C)ccc2C)c1,63.9% (active)
7,CCCN(CCC)C(=O)C1c2ccccc2Oc2ccccc21,-1.09%
8,CCc1ccc(C2C(C#N)=C(N)N(N3CCOCC3)C3=C2C(=O)CC(C)(C)C3)s1 (centres undefined),96.7% (active)
9,CC(C)c1ccc2c(c1)c(SC(C)(C)C)c(CC(C)(C)C(=O)O)n2Cc1ccc(Cl)cc1,-0.1%
10,C=CCNC(=O)COc1coc(CN2CCN(Cc3ccccc3)CC2)cc1=O,3.43%
11,Cc1cc(=O)oc2cc(OCC(=O)N3CCN(c4ccc(F)cc4)CC3)c(Cl)cc12,6.77%
12,O=C(O)c1ccc(/C=C2\SC(=S)N(NC(=O)c3ccc(Br)cc3)C2=O)cc1,10%
13,CCOc1cccc(NC(=O)Cn2nc(-c3ccc4c(c3)OCCO4)ccc2=O)c1,-1.4%
14,CCOc1ccc(/C=N/NC(=O)CSc2ccccn2)cc1O,4.66%
15,CCn1cc(-c2cc(C(=O)O)on2)c(C)n1,-4.15%
16,COc1c(O)ccc2c1CN1CCc3cc4c(cc3C1C2)OCO4 (centres undefined),-25.1%
17,CCCCn1c(SCC(=O)N2CCCC2=O)nc2cc(S(N)(=O)=O)ccc21,5.29%
18,CCOC(=O)C1CCCN(CCSc2ccc(C)cc2)C1 (centres undefined),21.1%
19,CC(NC(=O)C1CCC(CNc2c(N3CCOCC3)c(=O)c2=O)CC1)c1ccccc1 (centres undefined),-5.64%
20,CS(=O)(=O)N1CCCC(C(=O)Nc2ccccc2C(F)(F)F)C1 (centres undefined),-2.21%
21,Nc1ccc(N=Nc2ccccc2Cl)c(N)n1,-22.2%
22,CCCOc1ccc(Cc2c(Cl)nc(SC)nc2NC)cc1,57.3% (active)
23,COc1ccc(CCNc2ncnc3c2nnn3Cc2ccccc2)cc1,4.12%
24,CC1(C)CC(=O)C=C(N2CCOCC2)C1,-5.06%

row,SMILES,inhibition
1,Cn1c(=O)[nH]c2c(c(C(=O)O)nn2C)c1=O,-2.41%
2,COc1ccc(C(=O)Nc2cccc(/C=C(/CCC(=O)O)c3nc4ccccc4s3)c2)cc1,-20.1%
3,CCCCn1nc(C(=O)OCC(=O)Nc2sccc2C(N)=O)c2ccccc2c1=O,-33%
4,Cc1cccc(C)c1NC(=S)N1CCCCCC1,3.64%
5,C=CCOc1nc2c(c(=O)n(C)c(=O)n2C)n1Cc1ccc(Cl)cc1Cl,62% (active)
6,Cn1cnc2c1c(=O)n(Cc1ccccc1C#N)c(=O)n2C,6.5%
7,CC(=O)Nc1ccc(S(=O)(=O)N(C)c2nc3ccccc3nc2Cl)cc1,1.9%
8,Cc1ccc(S(=O)(=O)N2CCN(C(=O)c3ccc(-n4cncn4)c([N+](=O)[O-])c3)CC2)cc1,1.3%
9,Cc1ccc(CN(Cc2cccnc2)C(=S)Nc2cc(Cl)ccc2C)cc1,12.8%
10,C/C(CC(=O)N1CCN(C=O)CC1)=N\NC(=O)c1ccc(Br)cc1,3.23%
11,CNC(=S)NNC(=O)c1cccn(Cc2ccccc2)c1=O,13.9%
12,CCc1ccc(C2C(C#N)=C(N)N(N(C)C)C3=C2C(=O)CCC3)s1 (centres undefined),-0.42%
13,Cc1ccc2cc(/C=N/Nc3ccc(C(=O)O)cc3)c(Cl)nc2c1,-101%
14,CCOC(=O)C(CO)NC(=O)C1(NC(C)=O)CCCC1 (centres undefined),-2.14%
15,COc1ccc(OC)c(/C=N/NC(=O)CSc2nnc(C)n2-c2ccccc2)c1,-2.67%
16,CCOC(=O)CNC(=O)CSc1nnc(-c2cccc(OC)c2)n1CC,7.3%
17,c1c2c(cc3sc(N4CCCCC4)nc13)OCCO2,66.6% (active)
18,COCCn1c(C)cc(C(=O)COC(=O)/C=C/c2cccc(OC)c2)c1C,0.01%
19,COCCn1cnnc1SCC(=O)Nc1cccc(S(=O)(=O)N2CCCCC2)c1,-21.3%
20,CNS(=O)(=O)c1ccc(NC(=O)C2CC(=O)N(c3ccc(Cl)cc3)C2)cc1 (centres undefined),-4%
21,CCn1nc(C(=O)Nc2ccc(N3CCOCC3)cc2)c2ccccc2c1=O,6.24%
22,Oc1c(CN2CCN(c3ccc(F)cc3)CC2)cc(Cl)c2cccnc12,92.7% (active)
